Reference: ChEMBL document CHEMBL3988442, “University of Dundee, Small-Polar-MMV Screening Library” (2021)

These compounds were tested against AMP-activated protein kinase, AMPK (Homo sapiens) (UniProt P54646+O43741+P54619+Q9UGJ0+Q9Y478+Q13131+Q9UGI9) (assay: AMP-dependent Kinase enzyme assay. An in vitro enzyme assay that detects ADP turnover that is directly proportional to AMPK activity. This uses naive AMPK that is activated during the assay with MK-8722). Settings: 30 µM.
Format: functional
Set-up: scale not given: direction of the effect not stated beside the values
`CC(C)(CN1CCC2(CCCNC2)C1)N1CCOCC1` (stereo not given) showed a Percent Effect of -0.439%. `Cc1nc(CC(C)C)cc(C(=O)N2C[C@@H](CN(C)C)[C@@H](CO)C2)n1` was tested, and the Percent Effect was -4.49%. `CCNC(=O)[C@@H]1C[C@H](N)CN1C(=O)c1c[nH]c2ccccc12` gave a Percent Effect of 6.06%. Work on `O=C(COc1ccc(F)cc1F)N1CCOCC(O)(CN2CCCC2)C1` (stereo not given) yielded a Percent Effect of 8.54%. `CCC[C@H]1CN(c2cncc(C(=O)N3CCCCC3)n2)C[C@@H]1N(C)C` gave a Percent Effect of 14.2%. `CNC(=O)COC(=O)c1ccn(-c2ccc(Cl)c(Cl)c2)n1` was tested, and the Percent Effect was 1.87%. For `CN(CCCO)Cc1cc(Cl)ccc1OCC(O)CN1CCCCCC1` (stereo not given), the Percent Effect was -10.6%. `CC(C)(C)CC(NC(=O)N1CCS(=O)(=O)CC1)C(F)(F)F` (stereo not given) gave a Percent Effect of -0.804%. `Cc1ccc(CN(C(=O)NCC2CCS(=O)(=O)C2)C2CC2)o1` (stereo not given) showed a Percent Effect of -7.42%. `COC(=O)NCC(=O)N1CCC(c2cc3ccccc3[nH]2)CC1` showed a Percent Effect of 6.03%. Work on `CCC(O)CN1CCN(C(=O)CCSC)CC1` (stereo not given) yielded a Percent Effect of -2.43%. In the case of `CNc1nc(C(=O)N2CCn3nc(C(=O)OC)cc3C2)cs1`, the Percent Effect is reported as -0.197%. For `COc1ccc(S(=O)(=O)C2CCN(C(=O)c3cc(C)cs3)CC2)cc1`, the Percent Effect was 2.13%. `Cc1cccn2cc(CN3CCC(N4CCN(C)C4=O)CC3)nc12` was tested, and the Percent Effect was 0.324%. `CCC[C@H]1CN(c2cncc(C(=O)N(C)C)n2)C[C@@H]1N(C)C` was tested, and the Percent Effect was 9.69%. Compound `CC(C)OCCCNC(=O)CN1CCN(c2nccs2)CC1` has a Percent Effect of 4.26%. For `O=C(c1cccc2ccnn12)N1CCC[C@H]1CN1CCCC1`, the Percent Effect was -0.374%. Work on `CN(C)S(=O)(=O)N1CCOC(c2cccc(-c3cncnc3)n2)C1` (stereo not given) yielded a Percent Effect of 9.99%. `CCN1CCC(NC(=O)N(C)Cc2csc3ccccc23)CC1` showed a Percent Effect of -1.48%. Work on `O=C(CNc1ccc(OC2CCOC2)cc1)NCc1ccc(F)cc1` (stereo not given) yielded a Percent Effect of 18.1%. `O=C(Nc1ccccn1)NC1CCN(c2ccccc2OC(F)F)C1` (stereo not given) was tested, and the Percent Effect was -0.894%. For `Cc1cc(N2Cc3cnn(CCO)c3C2)nc(-c2ccccc2)n1`, the Percent Effect was 4.37%. With `COc1cccc(CCC(=O)Nc2cnc3c(c2)c(C)nn3C)c1OC` the Percent Effect was 5%. Work on `COc1cccc(Cn2ncnc2CCC(C)N2CCN(C)CC2)c1` (stereo not given) yielded a Percent Effect of -1.98%. `Cn1cc(NC(=O)Cc2ccccc2Br)cc1C(N)=O` was tested, and the Percent Effect was 3.12%. `O=C1CN(c2ccc(C(=O)N3CCc4ccccc43)cn2)CCN1` gave a Percent Effect of 5.07%. `Cc1cc(C)c(C#N)c(NCCn2cnnc2C(C)C)n1` showed a Percent Effect of 2.2%. `CC(O)CN1CCN(Cc2coc(-c3cccc(Cl)c3)n2)CC1` (stereo not given) gave a Percent Effect of -7.56%. In the case of `CC(c1ccncn1)N(C)S(=O)(=O)NCc1ccccc1` (stereo not given), the Percent Effect is reported as -13.5%. With `CCOc1ccc(C(=O)NC2CCN(c3ncccn3)CC2)cc1C` the Percent Effect was 0.756%. `Cc1ccc(CN(C(=O)NC2CCS(=O)(=O)C2)C2CC2)o1` (stereo not given) was tested, and the Percent Effect was 1.3%. With `CN(CCc1cccc2ccccc12)Cc1nc(N)nc(N(C)C)n1` the Percent Effect was -2.41%. `CC(c1nc(C2CC2)no1)N1CCc2c(ncn2C2CC2)C1` (stereo not given) was tested, and the Percent Effect was 11.4%. With `O=S1(=O)NC(C2CCCN(S(=O)(=O)N3CCCC3)C2)=Nc2ccccc21` (stereo not given) the Percent Effect was 13.9%. For `O=C1NCC(C(=O)NCc2ccccc2CN2CCOCC2)N1` (stereo not given), the Percent Effect was -5.09%. `Cn1cc(CN2CCOC(c3cccc(-c4cncnc4)n3)C2)cn1` (stereo not given) showed a Percent Effect of 11.3%. Compound `Cc1nn2cccnc2c1C(=O)NCc1ccnc(OCC2CC2)c1` has a Percent Effect of 4.11%. `CNCC(=O)NC1CC(C)(C)Cc2nc(C(C)(C)C)ncc21` (stereo not given) showed a Percent Effect of -7.88%. `c1ccc(CN2CCN(C3CCOC4(CCOCC4)C3)CC2)nc1` (stereo not given) gave a Percent Effect of -0.926%. `CC(C)c1ccc(/C=C/CC(=O)NC2CCS(=O)(=O)CC2)cc1` showed a Percent Effect of -2.16%.
